Laboratory results from PubChem BioAssay AID574 (The Scripps Research Institute Molecular Screening Center, 2007).
In all, about 65,000 compounds went through this assay and about 450 (0.69%) were called active. This is one part of a sample in which actives are shown more often than they occur. A number with no mark means an inactive call.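 How the source made its calls: active means activation above a set limit, the screen-wide mean activation plus 3 SD (cut at about 8.5% in these data); inactive means the rest.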

Biological target: 5-hydroxytryptamine receptor 1E (Homo sapiens) (UniProt P28566)
Sequence (P28566 whole entry, looked up): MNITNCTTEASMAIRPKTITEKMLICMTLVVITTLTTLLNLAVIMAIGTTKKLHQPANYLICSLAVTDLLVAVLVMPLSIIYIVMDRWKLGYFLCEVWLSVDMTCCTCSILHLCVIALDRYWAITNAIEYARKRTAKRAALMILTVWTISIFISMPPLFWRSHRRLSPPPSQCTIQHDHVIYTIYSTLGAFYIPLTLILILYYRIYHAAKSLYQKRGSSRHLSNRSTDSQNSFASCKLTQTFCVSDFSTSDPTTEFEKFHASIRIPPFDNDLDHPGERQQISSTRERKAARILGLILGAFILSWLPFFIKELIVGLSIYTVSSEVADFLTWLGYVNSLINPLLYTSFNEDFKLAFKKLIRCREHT
Experiment: activation of human serotonin 5HT1E receptor – cell-based, HTS, primary screen (AID 574);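 further: 100% = positive control agonist at 1 µM giving full maximal response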
Conditions: CHO 5-HT1E Ga15 NFAT-bla reporter, FRET; at 6 µM; hits give high values; 0% DMSO wells, 100% control agonist wells

| SMILES | activation |
| --- | --- |
| CCn1c(CNc2ccc(OC)cc2)nnc1SCC(=O)c1ccc(OC)cc1 | 0.6% |
| Cc1nc2ccccc2c2oc(C(=O)NCCCN3CCC(C)CC3)cc12 | -0.7% |
| COc1cccc(-c2nc3n(n2)C(c2ccccc2Cl)C(C(N)=O)=C(C)N3)c1 (stereo not drawn) | -0.2% |
| NC(=S)c1ccc(C(N)=S)o1 | 0% |
| CSc1nc2ccc(S(=O)(=O)N3CCc4ccccc43)cc2s1 | 0.9% |
| c1n[nH]c(NCc2ccc3c(c2)OCO3)n1 | -0.5% |
| CCC(=O)Nc1ccccc1N1CCN(S(C)(=O)=O)CC1 | -0.7% |
| CC1CN(c2cc(=O)n(Cc3ccc(F)cc3)c(=O)[nH]2)CC(C)O1 (stereo not drawn) | 0.8% |
| CCOc1ccccc1C1C(C(=O)OC)=CN(C)C=C1C(=O)OC | 7.1% |
| COc1ccc2c(c1)OC(O)(C(F)(F)C(F)F)CC2=O (stereo not drawn) | 12% (active) |
| Nc1nnnn1/N=C/c1cccs1 | -0.8% |
| CC(C)=C(NC(=O)c1ccco1)C(=O)NCCc1nc2ccccc2[nH]1 | 1.5% |
| O=C(Nc1cccc2c1CCCC2)C1CCN(C(=O)NC2CCCCC2)CC1 | -1.2% |
| O=C(O)CC(Cn1cnnn1)c1ccccc1 (stereo not drawn) | 1.2% |
| O=C(CS(=O)(=O)Cc1ccccc1)Nc1cccnc1 | 1.1% |
| COc1ccc(C2OC(=O)CC2C(=O)NC(C)C)cc1 (stereo not drawn) | 0.2% |
| CC1(C)CN=C(N2CCN(c3ncnc4sc5c(c34)CCCC5)CC2)S1 | -0.6% |
| Cc1cc(=O)[nH]c(SCC(N)=O)c1C#N | 0.8% |
| COc1ccccc1C(=O)C(O)c1ccccc1OC (stereo not drawn) | -0.2% |
| Cc1cc(C)c(C)c(S(=O)(=O)Nc2ccc(O)cc2)c1C | -0.5% |
| Cc1cn(COC/C=C/c2ccccc2)c(=O)[nH]c1=O | 0.2% |

| SMILES | activation |
| --- | --- |
| COc1cccc2cc(C(C)N(CCCN3CCOCC3)C(=O)Nc3ccc(Cl)cc3)oc12 (stereo not drawn) | 15.9% (active) |
| CCCOc1ccc(/C(O)=C2/C(=O)C(=O)N(CCN(C)C)C2c2ccc(OC)c(OC)c2)cc1 (stereo not drawn) | -0.3% |
| CCOC(=O)c1sc(NC(=O)CCN2CCOCC2)c(C(=O)OCC)c1C | -0.8% |
| CCn1c(=O)cc(OCC(=O)NCCCN2CCN(c3cccc(Cl)c3)CC2)c2ccccc21 | 7.6% |
| COc1ccc(S(=O)(=O)Nc2c(C)n(C)n(-c3ccccc3)c2=O)cc1 | -1.6% |
| COc1cccc2cc(C(=O)N(C)C)c(=O)oc12 | 0.2% |
| NC(CSC12CC3CC(CC(C3)C1)C2)C(=O)O (stereo not drawn) | 0.4% |
| CCOC(=O)N1CCN(C(=O)c2cnc3n(c2=O)CCS3)CC1 | 4.1% |
| CC(=O)N1CCN(c2cccc(C)c2C)CC1 | 0.3% |
| COc1ccc(CC(=O)n2nc(-c3cccnc3)nc2N)cc1 | 0.2% |
| O=C(Nc1ccccc1)Nc1ccccc1C(=O)NCc1ccco1 | -0.6% |
| N#Cc1nc(Cc2ccccc2)oc1NCCc1ccccc1 | -0.8% |
| Cn1nc(-c2ccc(N3CCOCC3)c(NC(=O)c3ccccc3)c2)c2ccccc2c1=O | -1% |
| O=C(Nc1nnc(-c2ccc(Cl)cc2)o1)c1ccccc1Br | -0.9% |
| COc1ccccc1C(=O)N1CCN=C1SCc1cccnc1 | -0.4% |
| CC1CCCC(NC(=O)CN2CCN(Cc3ccc(Cl)cc3)C2=O)C1C (stereo not drawn) | -0.6% |
| Cc1ccc(N(C(=O)CC2NC(=O)NC2=O)C2(C(=O)NC3CCCC3)CCCCC2)cc1 (stereo not drawn) | -0.5% |
| O=C(Nc1c(Cl)cccc1Cl)C1CCC1 | 0.5% |
| O=C1NC(c2ccncc2)Nc2sc3c(c21)CCCC3 (stereo not drawn) | 0.1% |
| CCOc1ccc(-n2c(SC(C)C(=O)OC)nc3c(c2=O)SCC3)cc1 (stereo not drawn) | 0.4% |
| CCCCN(C)C(=O)c1ccc2c(c1)N(CC)C(=O)c1ccccc1S2(=O)=O | -1.1% |

| SMILES | activation |
| --- | --- |
| CS(=O)(=O)N(C(=O)NC(=O)NC1CCS(=O)(=O)C1)C1CCCCC1 (stereo not drawn) | 0.1% |
| Cn1c(NC(=O)c2ccco2)c(-c2ccccc2Cl)c(=O)c2ccccc21 | 0.2% |
| CCCC1C(c2ccccc2)C(C#N)(C#N)C2(C#N)CC1(N)NC2=O (stereo not drawn) | 0.5% |
| Cc1cc(=O)oc(C)c1C(=O)NCc1ccc(F)cc1 | -0.2% |
| NS(=O)(=O)c1cc2c(cc1Cl)NC(C(Cl)Cl)NS2(=O)=O (stereo not drawn) | -0.1% |
| Cc1ccc(CCn2c3c(c4ccccc42)CN(C)CC3)cn1 | 0.2% |
| COc1cccc(OC)c1C(=O)Nc1nnc(C(C)C)s1 | -0.1% |
| CCn1c(=N)c(S(=O)(=O)c2ccc(F)cc2)cc2c(=O)n3ccccc3nc21 | 4.4% |
| CCCCOc1ccccc1/C=c1/sc2nc(-c3oc4ccccc4c3C)nn2c1=O | 0.1% |
| Cc1cc(=O)n2nc(N3CCCC(C(=O)N4CCN(C)CC4)C3)sc2n1 (stereo not drawn) | 0% |
| COc1ccc(S(=O)(=O)Nc2ccc(S(=O)(=O)N3CCCCC3)cc2)cc1OC | 0.4% |
| CN(C)CCNC(CC(=O)Nc1ccc(Cl)c(Cl)c1)C(=O)O (stereo not drawn) | 0.3% |
| CC(=O)c1cccc(NC(=O)N2CCCC2C(=O)NCCC(C)C)c1 (stereo not drawn) | -0.1% |
| CCNc1nc(NCC)nc(N(C)n2cnnc2)n1 | 1.1% |
| CCc1c(C)sc(NC(=O)c2ccc(Br)o2)c1C(=O)OC | 0.2% |
| O=C(CC(Cc1ccccc1)C(=O)O)NCCc1ccc2c(c1)OCO2 (stereo not drawn) | 10.3% (active) |
| COc1ccc(OCC(=O)OCC(=O)Nc2ccc(S(=O)(=O)N3CCCCC3)cc2)cc1 | -0.3% |
| CCOc1ccc(-c2nnn(CC(=O)N3CCN(c4ccc(OC)cc4)CC3)n2)cc1OCC | -1.1% |
| CCOC(=O)Cn1c2c(c(-c3ccccc3OC)cc1=O)CCCC2 | -0.4% |
| O=C(CN1CCN(CC(=O)Nc2ccc3c(c2)OCO3)CC1)Nc1ccc(F)cc1 | -0.7% |
| CCOCC(=O)NCc1ccc2c(c1)cc(C)n2C | 0.7% |
